Reference: PubChem BioAssay (NCI)
Where “and” joins values, the source holds several entries; their conditions need not be identical. Equal values may be shown once. About 83,000 compounds went through this panel and 20% of them were active in at least one assay; those are over-represented in the sample as a whole.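 Step 1: grow cells in 96-well plates. Step 2: add test compound at a single concentration. Step 3: incubate 48 h. Step 4: record percent growth.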 Calls of active or inactive are those of the source. How the source made its calls: active means growth percent below 10; inactive means the rest.

System: MCF7 breast
Assay: NCI-60 one-dose screen, 48 h (100 = growth as untreated, 0 = no growth, -100 = all killed)
Conditions: 10 µM unless noted

Row | SMILES | growth
1 | Cn1cc(-c2cc3nc(-c4cn(C)c5ncccc45)cc(N)n3n2)c2cc(F)ccc21 | 68.2% (inactive)
2 | C#CCN(C)CCCOc1ccc(N(C)C(=O)c2cc(C(C)C)c(O)cc2O)cc1Cl | 7.62% (active)
3 | COc1cc(NC(=O)CSc2nnc(-c3ccc(-c4nc5ccc(Cl)cc5[nH]4)cc3)o2)cc(OC)c1OC | 6.03% (active)
4 | CS(=O)(=O)Nc1cc(-c2ccc3ncnc(N4CCc5cc(F)c(Cl)cc54)c3c2)cnc1Cl | 8.15% (active)
5 | CC1=C(C(=O)Nc2ccccc2)C(c2cccc3ccccc23)n2c(nc3ccccc32)N1 (stereo not given) | 38.5% (inactive)
6 | COc1cc(C2CC(c3ccc(C(F)(F)F)cc3)=Nc3c(N)nc(N)nc3N2)ccc1Oc1nc(Nc2ccc(F)cc2)nc(N(C)C)n1 (stereo not given) | 3.18% (active)
7 | C[C@@H]1[C@H]2C[C@@H](C[C@H]1NCc1nc3ccccc3n1C1CCCCCC1)C2(C)C | 28.1% (inactive)
8 | CS(=O)(=O)Nc1cccc(-n2cnc3cc(-c4ccc(O)cc4)ccc32)c1 | 23.6% (inactive)
9 | COc1ccc2c(c1)C(=O)N(C)C2C1c2c(cc3c(c2OC)OCO3)CCN1C (stereo not given) | 14.7% (inactive)
10 | CCOc1ccc(-c2cc(-c3cc(C(C)C)c(O)cc3C)nn2-c2ccc(S(N)(=O)=O)cc2)cc1 | 12% (inactive)
11 | O=C(c1ccc(O)cc1)C1[C@H](c2ccc(Cl)cc2)[C@@H](c2ccccc2)NC12C(=O)Nc1ccc(Br)cc12 (stereo not given in full) | -22.1% (active)
12 | COc1cc(CNC(=O)C[C@H](C)CCC=C(C)C)ccc1OCc1cn(-c2ccccc2Cl)nn1 | 40.6% (inactive)
13 | Cc1ccc(Cl)cc1NC(=O)Nc1nc2ccc([N+](=O)[O-])cc2s1 | 0.201% (active)
14 | COc1cc(/C=N/NC(=O)c2ccc(OCc3nc4ccc(C)cc4[nH]3)cc2)cc(OC)c1OC | 38.2% (inactive)
15 | COc1ccccc1/C=C/c1cccc(NC(=S)NCCCCN(C)C)c1 | -73.9% (active)
16 | CC1(C)CC(=O)C2=C(C1)OC(N)=C(c1nc3ccccc3[nH]1)C2c1ccc(Cl)cc1 (stereo not given) | 56.4% (inactive) and 93.7% (inactive)
17 | O=C1CCC(N2C(=O)c3cccc(NCCCCCC(=O)N4CCN(c5ccc6nc7c(nc6c5C(F)(F)F)C(=O)c5ncccc5C7=O)CC4)c3C2=O)C(=O)N1 (stereo not given) | -71.6% (active)

System: HCT-116 colon
Assay: as above
Conditions: 10 µM unless noted

Row | SMILES | growth
18 | CN1CCN(C(=O)Oc2cc3c(c4ccccc24)[C@H](CCl)CN3C(=O)c2cc3cc(OCCCN4CCC4)ccc3[nH]2)[C@H]2CSSC[C@H]21 | 6.44% (active)
19 | N#Cc1cc(-c2ccc3ncnc(N4CCc5cc(F)c(Cl)cc54)c3c2)cnc1N | 33.2% (inactive)
20 | CC1=NN(C2=NC(=O)C(CC(=O)Nc3ccccc3C(F)(F)F)S2)C(c2ccc(N(C)C)cc2)C1 (stereo not given) | 30.1% (inactive)
21 | O=C1Nc2ccccc2/C1=C/C(=O)c1cc2ccccc2oc1=O | 66% (inactive)
22 | Cc1ccccc1NC(=O)c1cccc(NC(=O)CCl)c1 | 27.3% (inactive)
23 | Cn1cc(-c2cc(N)n3nc(-c4c[nH]c5ccccc45)cc3n2)c2cc(Br)ccc21 | -77.7% (active)
24 | Nc1nc2cc(-c3ccc4ncnc(NCc5ccccc5)c4c3)ccc2o1 | -20% (active)
25 | O=C(N/N=C/c1ccc(-c2cccc([N+](=O)[O-])c2)s1)c1[nH]c2ccc(Br)cc2c1-c1ccccc1 | 82.9% (inactive)
26 | Cc1nc(Nc2ccccn2)sc1C1=NNC(c2ccccc2F)C1 (stereo not given) | 34.3% (inactive)
27 | CC(C)(C)c1ccc(OCc2nc3ccccc3n2-c2cccc(N)c2)cc1 | 56.8% (inactive) and 104% (inactive)
28 | CC1=C(C(=O)OCc2ccccc2)C(c2cccc3ccccc23)n2c(nc3ccccc32)N1 (stereo not given) | 17.7% (inactive)
29 | Cc1cc(=O)oc2cc(OCC(O)CNN3C(=O)c4cccc5c(N6CCN(C)CC6)ccc(c45)C3=O)ccc12 (stereo not given) | 93.5% (inactive)
30 | CN(C)CCOc1ccc(C(=O)C2[C@H](c3ccc(Cl)cc3)[C@@H](c3ccccc3)NC23C(=O)Nc2ccc(Cl)cc23)cc1 (stereo not given in full) | -91% (active)
31 | O=C1Nc2cc(-c3ccc(NS(=O)(=O)c4ccc(-c5ccccc5)cc4)cc3)ccc2/C1=C/c1ccc[nH]1 | 20.3% (inactive)
32 | CCCSc1nnc(-c2sc3nc4ccccc4n3c2C)o1 | 106% (inactive)
33 | COc1ccc2[nH]c(O)c(N=Nc3nc(-c4ccc(C#N)cc4)cs3)c2c1 | 31.8% (inactive)
34 | CCOc1ccc2[nH]c(=O)c(C(c3nnnn3CC3CCCO3)N3CCN(Cc4ccccc4)CC3)cc2c1 (stereo not given) | 78% (inactive)
35 | Cc1cccc(NCC(=O)N2CCN(c3ncnc4c3cnn4-c3ccccc3)CC2)c1 | 58.7% (inactive)
36 | COc1ccc(NC(=O)CSc2nnc(-c3ccc(-c4nc5ccc(Cl)cc5[nH]4)cc3)o2)cc1 | 9.94% (active)

Row | SMILES | growth
37 | N/C(=N\c1nc2ccccc2s1)NC(=O)Nc1ccccc1[N+](=O)[O-] | 0.0336% (active)
38 | N#CC1=C(c2cccs2)Nc2c(c(-c3ccccc3)nn2-c2ccccc2)C12C(=O)Nc1ccc(Cl)cc12 (stereo not given) | 11.5% (inactive)
39 | Cn1cc(-c2cc3nc(-c4cn(C)c5ncccc45)cc(N)n3n2)c2cc(F)ccc21 | 10.2% (inactive)
40 | C#CCN(C)CCCOc1ccc(N(C)C(=O)c2cc(C(C)C)c(O)cc2O)cc1Cl | 7.57% (active)
41 | COc1cc(NC(=O)CSc2nnc(-c3ccc(-c4nc5ccc(Cl)cc5[nH]4)cc3)o2)cc(OC)c1OC | 33.2% (inactive)
42 | CS(=O)(=O)Nc1cc(-c2ccc3ncnc(N4CCc5cc(F)c(Cl)cc54)c3c2)cnc1Cl | 23.6% (inactive)
43 | CC1=C(C(=O)Nc2ccccc2)C(c2cccc3ccccc23)n2c(nc3ccccc32)N1 (stereo not given) | 0.0484% (active)
44 | COc1cc(C2CC(c3ccc(C(F)(F)F)cc3)=Nc3c(N)nc(N)nc3N2)ccc1Oc1nc(Nc2ccc(F)cc2)nc(N(C)C)n1 (stereo not given) | -16.4% (active)
45 | C[C@@H]1[C@H]2C[C@@H](C[C@H]1NCc1nc3ccccc3n1C1CCCCCC1)C2(C)C | 23.4% (inactive)
46 | CS(=O)(=O)Nc1cccc(-n2cnc3cc(-c4ccc(O)cc4)ccc32)c1 | 33.5% (inactive)
47 | COc1ccc2c(c1)C(=O)N(C)C2C1c2c(cc3c(c2OC)OCO3)CCN1C (stereo not given) | 27.5% (inactive)
48 | CCOc1ccc(-c2cc(-c3cc(C(C)C)c(O)cc3C)nn2-c2ccc(S(N)(=O)=O)cc2)cc1 | 24% (inactive)
49 | O=C(c1ccc(O)cc1)C1[C@H](c2ccc(Cl)cc2)[C@@H](c2ccccc2)NC12C(=O)Nc1ccc(Br)cc12 (stereo not given in full) | -75% (active)
50 | COc1cc(CNC(=O)C[C@H](C)CCC=C(C)C)ccc1OCc1cn(-c2ccccc2Cl)nn1 | 49.7% (inactive)
51 | Cc1ccc(Cl)cc1NC(=O)Nc1nc2ccc([N+](=O)[O-])cc2s1 | -37.7% (active)
52 | COc1cc(/C=N/NC(=O)c2ccc(OCc3nc4ccc(C)cc4[nH]3)cc2)cc(OC)c1OC | 21.2% (inactive)
53 | COc1ccccc1/C=C/c1cccc(NC(=S)NCCCCN(C)C)c1 | -43.4% (active)
54 | CC1(C)CC(=O)C2=C(C1)OC(N)=C(c1nc3ccccc3[nH]1)C2c1ccc(Cl)cc1 (stereo not given) | 63.4% (inactive) and 103% (inactive)
55 | O=C1CCC(N2C(=O)c3cccc(NCCCCCC(=O)N4CCN(c5ccc6nc7c(nc6c5C(F)(F)F)C(=O)c5ncccc5C7=O)CC4)c3C2=O)C(=O)N1 (stereo not given) | -86% (active)
